Among all 190,000 compounds or so, about 4,100 (2.2%) were called active.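 Rule for the calls: active = thallium flux slope and its plate-corrected score both differing from the plate sample mean at a set confidence after two filtering rounds, in either direction; inactive = the rest.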 The entries come from a sample that favours actives as a whole.
Target: Solute carrier family 12 member 5 (Homo sapiens) (UniProt Q9H2X9)
Experiment: modulation of human KCC2 ion transport – cell-based, HEK293 KCC2, FluoZin-2 fluorescence, MLSMR, primary screen (AID 1456);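 note: slope of fluorescence scaled to starting intensity during 10 to 20 s after thallium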
Settings: KCC2 cells, thallium flux FluoZin-2 fluorescence; at 10 µM

Sequence of Solute carrier family 12 member 5 (Homo sapiens) (Q9H2X9 whole entry, looked up): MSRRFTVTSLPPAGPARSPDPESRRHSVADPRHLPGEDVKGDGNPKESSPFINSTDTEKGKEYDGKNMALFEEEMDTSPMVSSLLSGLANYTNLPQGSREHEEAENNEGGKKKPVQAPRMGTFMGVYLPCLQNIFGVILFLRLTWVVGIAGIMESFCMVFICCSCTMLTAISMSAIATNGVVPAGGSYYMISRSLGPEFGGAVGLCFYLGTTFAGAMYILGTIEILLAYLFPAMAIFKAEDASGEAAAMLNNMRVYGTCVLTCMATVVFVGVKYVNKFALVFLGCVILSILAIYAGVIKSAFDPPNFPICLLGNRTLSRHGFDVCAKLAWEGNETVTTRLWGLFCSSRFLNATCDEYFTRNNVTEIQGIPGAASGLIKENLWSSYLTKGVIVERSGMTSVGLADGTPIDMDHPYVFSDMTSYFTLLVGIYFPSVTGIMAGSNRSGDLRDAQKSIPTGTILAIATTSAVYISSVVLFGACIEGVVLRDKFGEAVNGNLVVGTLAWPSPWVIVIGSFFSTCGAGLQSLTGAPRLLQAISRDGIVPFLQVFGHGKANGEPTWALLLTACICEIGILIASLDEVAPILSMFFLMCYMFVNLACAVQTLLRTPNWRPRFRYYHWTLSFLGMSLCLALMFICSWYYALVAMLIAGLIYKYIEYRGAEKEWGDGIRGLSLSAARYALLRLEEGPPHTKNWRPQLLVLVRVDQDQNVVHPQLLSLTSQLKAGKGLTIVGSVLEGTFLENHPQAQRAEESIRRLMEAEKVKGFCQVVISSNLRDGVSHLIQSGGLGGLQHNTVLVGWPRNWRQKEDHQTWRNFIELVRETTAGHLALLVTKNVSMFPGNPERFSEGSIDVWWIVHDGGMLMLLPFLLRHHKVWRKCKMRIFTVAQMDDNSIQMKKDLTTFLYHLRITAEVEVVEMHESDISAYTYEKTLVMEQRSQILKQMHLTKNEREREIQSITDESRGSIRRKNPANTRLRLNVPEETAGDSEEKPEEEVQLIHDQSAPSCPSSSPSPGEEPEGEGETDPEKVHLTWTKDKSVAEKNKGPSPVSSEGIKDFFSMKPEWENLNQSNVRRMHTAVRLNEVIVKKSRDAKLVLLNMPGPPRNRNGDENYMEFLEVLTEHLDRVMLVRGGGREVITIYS

B-score of Tl+ flux slope (higher = more flux/activation; lower = inhibition), inactive:
CCOC(=O)C1C(c2ccc(Cl)cc2)NC(=S)NC1(O)C(F)(F)F (configuration not stated) 1.75, O=C(Nc1ccn(Cc2ccccc2)n1)c1n[nH]c([N+](=O)[O-])c1Cl -5.21, C/C(=N\NC(=O)C(N)=O)c1ccc2c(c1)OCCO2 0.474, O=C(Nc1cccc(C(F)(F)F)c1)c1ccc(N2CCNCC2)c([N+](=O)[O-])c1 1.31, CC(=O)NCc1ccc(S(=O)(=O)NC2CCN(Cc3ccccc3)CC2)cc1 -1.54, CC(=O)Nc1nc(C)c(-c2csc(Nc3ccc(S(N)(=O)=O)cc3)n2)s1 0.404, CCCC(=O)Nc1nnc(-c2ccccc2)o1 1.22, CCNC(=S)NNC(=O)Cc1ccccc1 0.737, Cc1ccc(NC(=S)NC2CCCC2)cc1 -0.0505, C/C(Cc1ccccc1)=N\NC(=O)CNC(=O)c1ccc2c(c1)OCCO2 0.0985, COc1cc2c(cc1/C=C1/NC(=O)N(c3ccccc3)C1=O)OCO2 0.747, Cc1cc(N2CCN(c3ccc(F)cc3)CC2)n2ncnc2n1 0.197, Clc1ccc(C[n+]2cc(-c3ccccc3)n3c2CCC3)cc1 0.476, COC(=O)C1=C(N)Oc2cc(C)[nH]c(=O)c2C1c1ccc(Cl)cc1 (configuration not stated) -2.12, C/C(=N\Nc1cccc(C(=O)O)c1)c1ccc2c(c1)Nc1ccccc1S2 -3.29, COc1ccc(S(=O)(=O)Nc2ccc(O)c(Sc3nc4ccccc4s3)c2)cc1 -1.09, O=C1COc2ccc(C(=O)COC(=O)c3cccnc3Cl)cc2N1 -0.384, O=C(NCC(c1cccs1)N1CCOCC1)c1cc(-c2ccccn2)nc2ccccc12 (configuration not stated) -0.17, Cc1cc(C)nc(Nc2n[nH]c(-c3ccccc3N)n2)n1 0.274, Brc1ccc(-c2n(-c3ccccn3)c3ccccc3[n+]2-c2ccccn2)cc1 1.55, COc1ccc(NC(=O)C2=NNC(=O)CC2)cc1S(=O)(=O)N1CCCCC1 1.01, COC(=O)c1sc(NC(=O)c2ccc(OC)cc2OC)nc1C -0.264, CCOC(=O)N1CCN(CC(=O)Nc2cc(C)nn2-c2nc3ccccc3s2)CC1 -0.634, Cc1[nH]n(-c2ccc(Cl)cc2)c(=O)c1/C=N/n1c(C)nc2ccccc2c1=O 1.71, O=[N+]([O-])c1cccc2ncccc12 -1.11, O=C(CSc1ccc(-c2ccco2)nn1)NCc1ccc2c(c1)OCO2 -0.85, CC(=O)N1N=C(c2ccncc2)OC1(Cc1ccccc1)Cc1ccccc1 -0.683, CC(=O)N(OCc1ccc(OC(C)C)c(Cl)c1)C(C)=O 0.219, O=C(Nc1ccn(Cc2ccc(F)cc2)n1)c1ccncc1 -1.12, Cc1cc(C)cc(NS(=O)(=O)c2ccc(F)cc2)c1 -0.00878, CCN(CC)c1ccc(NC(=O)C2CCC(CNc3c(N4CCCC4)c(=O)c3=O)CC2)c(C)c1 (configuration not stated) 1.27, CC(=O)Nc1cccc(C(=O)Nc2nc(C)cs2)c1 -0.0712, Cc1ccc(-n2c(O)c(C=Nc3ccc(S(=O)(=O)Nc4ncccn4)cc3)c3ccccc3c2=O)cc1C -0.0402, CSC1=NCCN1C(=O)Cc1cccc2ccccc12 0.183, O=C(O)C(F)(F)C(NCc1ccccc1)c1ccccc1 (configuration not stated) -0.106, COC(=O)C1=C(C(=O)OC)C(c2cc([N+](=O)[O-])ccc2O)c2sc(=O)[nH]c2S1 (configuration not stated) -0.169, CCOC(=O)c1ccc(N=C2SC(C(=O)NC)CC(=O)N2CCc2ccccc2)cc1 (configuration not stated) 0.234, S=C(NCc1ccc(Cl)cc1)NC1CCCCC1 -1.07, Cc1ccc(S(=O)(=O)N(C)CC(=O)OCC(=O)Nc2ccccc2)cc1 -1.25, CCCCn1c(=O)c(C(C)=O)c(O)c2ccccc21 -0.478, O=C(CCc1n[nH]c(=O)[nH]c1=O)N/N=C/c1ccc(Br)o1 0.0262, O=C(CN1CCCC1)N1CCN(c2ccccc2)CC1 0.962, O=C(CC(c1ccccc1)c1cc(Cl)ccc1O)NCCN1CCOCC1 (configuration not stated) -0.0272, CN1CCN(c2ccc(CNS(=O)(=O)c3cccc(F)c3)cc2)CC1 -0.58, Cc1ccc(C)c(NC(=O)C(OC(=O)c2ccc(C)s2)c2ccccc2)c1 (configuration not stated) 0.676, Cc1nc(=O)c(-c2ccccc2)c(C)n1-c1ccc(Br)cc1 -0.435, CCc1nnc(NC(=O)c2cccc(S(=O)(=O)N(C)c3ccc(OC)cc3)c2)s1 -0.265, O=C(Nc1ccccc1)N1CCN(Cc2ccccc2)CC1 -0.481, Cc1ccccc1Nc1nnc(SCC(=O)c2cc3ccccc3o2)s1 -2.32, Cc1cc(C)c(C)c(S(=O)(=O)N[C@@H](C)C(=O)OC(C)C(=O)NC(N)=O)c1C (some centres not stated) -0.78, COc1ccc(/C=N/n2nnnc2N)cc1OC 0.513, Fc1ccc(NC(=S)N2CCc3[nH]c4ccccc4c3C2)cc1 -0.241, Fc1ccc(COc2ccc(-c3nnco3)cc2)cc1 -1.14, Nc1c(C(=O)NCc2ccccc2)nnn1Cc1cccc(Cl)c1 -1.02, CN(C(=O)CCn1c(=S)oc2ccccc21)C1CCCCC1 0.00441, Cc1nc2ccccc2cc1C(=O)N/N=C/c1ccc([N+](=O)[O-])cc1 -1.83, O=C(NNS(=O)(=O)c1ccccc1C(F)(F)F)c1cc2ncc(C(F)(F)F)cc2s1 -0.726, COc1ccc(Cl)cc1S(=O)(=O)N1CCC(O)(c2ccc(Cl)cc2)CC1 -0.0293, Cc1cc(N)n(-c2ccc(S(=O)(=O)N3CCCC3)cc2[N+](=O)[O-])n1 -0.0325, O=C(Nc1ccc(Br)cn1)c1ccc([N+](=O)[O-])o1 0.106, COC(=O)c1sccc1NC(=O)c1csc2c1CCCC2 -0.108, Cc1cc(F)ccc1NC(=O)C(C)n1c2ccccc2c2nc(=O)cc(C)n21 (configuration not stated) -0.013, CCOC(=O)c1cnc(COc2ccccc2Cl)[nH]c1=O 1.26, Cn1cc(S(=O)(=O)NC(c2ccccc2)c2ccccc2)c(=O)n(C)c1=O 1.52, CCn1c(Cc2cccs2)nnc1SCC(=O)c1ccc(C)cc1 -1.23, C/C(=N/NC(=O)CC(=O)N/N=C(\C)c1ccc([N+](=O)[O-])cc1)c1ccc([N+](=O)[O-])cc1 -0.738, S=c1nc(C23CC4CC(CC(C4)C2)C3)nc2sccn12 2.46, CCCCn1c(=S)[nH]c2cc(S(=O)(=O)N3CCCCC3)ccc21 0.854, O=[N+]([O-])c1cc([N+](=O)[O-])c2cccnc2c1O -1.12, FC(F)(F)Oc1ccc(NC(=S)NCc2ccccc2)cc1 0.0182, O=C(COC(=O)c1ccccc1C(=O)c1ccccc1)c1ccco1 -0.42, O=C(NNC(=O)C1C2CCC(C2)C1C(=O)O)c1ccc(Cl)cc1 (configuration not stated) -1.3, COc1ccc(NC(=O)C(C)SCc2ccccc2)cc1 (configuration not stated) -0.536, Cc1ccc(C(=O)N/N=C\c2cc(Br)c(Br)o2)cn1 1.86, O=C(Oc1cccnc1)c1cc2ccccc2oc1=O 0.0371, CC(=O)c1sc(NC(=O)c2cccc3ccccc23)nc1C 3.04, COC(=O)CNC(=O)c1ccccc1[N+](=O)[O-] 0.532, COc1ccc(/C=N/NS(=O)(=O)c2ccc(NC(C)=O)cc2)cc1 0.538

B-score of Tl+ flux slope (higher = more flux/activation; lower = inhibition), active:
Cc1ccc(Nc2nnc(SCC(=O)c3cc4ccccc4o3)s2)cc1C -8.65, C/C(=N/NC(=S)Nc1ccccc1)c1ccc2c(c1)OCO2 17.1, COc1ccc(C)cc1S(=O)(=O)Nc1cccc(Cl)c1Cl 2.43, N#Cc1nc(Cc2ccccc2)oc1NCCc1ccccc1 -4.49, O=C(Cc1csc(Nc2nc(=S)[nH]c3ccccc23)n1)NCCCN1CCN(c2cccc(Cl)c2)CC1 18.7, Cc1nnc(SC(C(=O)Nc2cc(Cl)cc(Cl)c2)c2ccccc2)[nH]c1=O (configuration not stated) -4.12, O=C(CSc1ccc(-c2cccs2)nn1)Nc1ccccc1F -2.89, S=c1[nH]nc(CSCc2ccc(Cl)cc2Cl)n1-c1ccccc1 38.3, NS(=O)(=O)c1ccc(NC(=S)NC(=O)c2cccnc2)cc1 1.98, CCCCn1c(=S)[nH]c2ccccc2c1=O 92.1, O=C(CNC(=O)c1ccco1)OCC(=O)c1ccccc1 7.3, CCCCSc1[nH]c(=O)c(C(=O)OCC)cc1C#N 13, CCOC(=O)C1=C(NC(=S)NC(=O)c2ccccc2)c2ccccc2CC1(C)C 3.94, Clc1cccc(CN2COc3c(cc(Cl)c4cccnc34)C2)c1 4.19, COc1ccc(-c2nc(CS(=O)CC(=O)N3CCc4ccccc4C3)c(C)o2)cc1 (configuration not stated) -6.3, COc1cccc(NC(=O)C(Sc2nc3ccccc3c(=O)n2CC(C)C)c2ccccc2)c1 (configuration not stated) 7.69, C=CCn1c(=S)[nH]c2scc(-c3ccco3)c2c1=O 111, Cc1ccccc1-c1nc(CS(=O)(=O)CC(=O)N2CCc3ccccc3C2)c(C)o1 -3.98, CCCCn1c(SCC(=O)NCC2CCCO2)nc2ccc(N3CCOCC3)cc2c1=O (configuration not stated) 7.18

From PubChem BioAssay AID1456 (Vanderbilt High Throughput Screening Facility, 2008)
